Data on 51 compounds can be found in ChEMBL document CHEMBL4513216, “Probing the Open Global Health Chemical Diversity Library for Multistage-Active Starting Points for Next-Generation Antimalarials” (ACS Infect Dis, 2020).

In all, about 65,000 compounds went through this assay and about 2,100 (3.2%) showed an effect of 50% or more. The median lay at about -52%. For the sample, strong results were picked, then their nearest neighbours and some compounds at random.

For this assay, the system named is Plasmodium falciparum. The assay is described as follows: Screen against P. falciparum Asexual Blood Stage (ABS), at 5uM. The conditions noted are these: tested at 5 uM. The format is functional, Dd2.
Take `COCCN1CCN(C(=O)N2CCCC2)Cc2ccc(C)nc21`: the INHIBITION is recorded as -114%. In the case of `COc1c(CNC2CCN(c3ccccn3)CC2)c(C(C)C)nn1C` it was 1.28%; in that of `Cc1cc(-c2cnc(N3CCN(C)CC3)nc2C(C)C)on1`, 52.5%; in that of `O=C(Cn1nc(-c2ccc(F)cc2)oc1=O)NCc1ccc(F)cc1`, -11.2%. Take `FC(F)c1nnc2ccc(N3CCC4(CCOC4)C3)nn12` (stereo unspecified): the INHIBITION is reported as -52.7%. For `Cc1ccc(OC2(C(=O)N(C)Cc3ccoc3)CCNCC2)cc1`, the INHIBITION was 63.5%. For the compound `Cc1nc(CN2CCN(CCCc3nc4ccccc4o3)CC2)no1`, the INHIBITION is -77.4%.

Take `CC(C)c1n[nH]c(C2CN(C(=O)Cn3ccccc3=O)CCO2)n1` (stereo unspecified): the INHIBITION stood at -40.5%. For the compound `CN1CCCC2(CCN(Cc3cncn3C3CCCCC3)C2)C1=O` (stereo unspecified), the INHIBITION is recorded as -28.7%. Consider `COCc1ccccc1CNCc1c(C)nn(C)c1N(C)C`, for which the INHIBITION was -36.8%. As for `Cc1cc(C)n(C2CN(CC(O)c3ccc(F)cc3)C2)n1` (stereo unspecified), the INHIBITION is recorded as 62.8%. With `COc1ccc(S(=O)(=O)N2Cc3c(CN(C)C)nn(C)c3C2)cc1` the figure was 40.7%; with `Cc1ccc(N2CCCC(NCc3nc(C)c(C)o3)C2)nn1` (stereo unspecified), -26.7%; with `COCc1noc(CN2CCCCC2CCc2cccs2)n1` (stereo unspecified), -172%. With `Cc1noc(CNC(=O)CN(C)c2nc3c(C)ccc(C)c3s2)n1`, the INHIBITION was -71.5%. `CS(=O)(=O)NCc1cc(=O)n2c(n1)CN(Cc1ccco1)CCC2`: the INHIBITION was -15.8%. Consider `Cc1cc(CN2CCc3c(CNc4ncccn4)cncc3C2)oc1C`, for which the INHIBITION is recorded as 0.619%. On to `CCCC(=O)N1CCCN(C(=O)c2oc(C)nc2C)CC1`, for which the INHIBITION came to -111%.

For `O=C(NCCc1ccn(-c2ccccc2)n1)N1CCCC(CO)C1` (stereo unspecified), the INHIBITION was found to be -78.9%.

With `O=C(O)C1(Cc2cc(-c3ccc(F)cc3)no2)CCOCC1`, the INHIBITION was -19.8%. As to `O=C(c1cc(Cl)cc2cccnc12)N1CCN(CCO)CC1`, the INHIBITION is 30.3%. With `O=C(NCCN1CCCCC1)c1scnc1Cl`, the INHIBITION is listed as -130%. Consider `CCc1ncc2c(n1)CN(CC(=O)Nc1ccc(Cl)cn1)CC2`, for which the INHIBITION was determined as 59.4%.

In the case of `O=S(=O)(c1ccc(-c2cnco2)cc1)N1CCCC(O)(CO)CC1` (stereo unspecified), the INHIBITION is reported as -40.8%. As for `O=C(CCn1ccc2cc(Br)ccc21)NC[C@@H]1CCCN2CCCC[C@H]12`, the INHIBITION came out at 67.1%. In the case of `Cn1nc(COCC2CC2)c2c1CCN(Cc1cccs1)C2` it was -41.4%. On to `CN(C)C(=O)c1cccc(CN2CCN(CCO)CC2)c1`, for which the INHIBITION amounted to 61%. Take `Cc1nn(C)cc1-c1cc(C(F)(F)F)nn1CCC#N`: the INHIBITION is -167%.

On to `CC(=O)N1[C@H](CN(C)C)C[C@@H]2CN(C(=O)c3cccn3C)CC[C@@H]21`, for which the INHIBITION was 56.5%. Regarding `Cc1cc(C)cc(CN2C[C@@H]3OCCN(CC(=O)N(C)C)[C@@H]3C2)c1`, the INHIBITION is -93.1%. As to `Cc1cc2ccccc2n1CCC(=O)NCc1ncc[nH]1`, the INHIBITION is -0.748%. With `CN(Cc1ccco1)C1CCC12CCN(C(=O)c1ccco1)CC2` (stereo unspecified) the figure was -9.15%. With `CN1CCN(C[C@@H]2CN(C3Cc4ccccc4C3)C[C@@H]2CO)CC1` the figure was 51.4%. Turning to `Cc1nnc(N2C[C@@H](OCCCn3cccn3)[C@H]3OCCC[C@H]32)s1`, the INHIBITION was -31.4%. With `c1cnc(N2CCC3(CCN(CC4CCOC4)CC3)C2)nc1` (stereo unspecified) the figure was -14.7%; with `CCC(CN1CCCC1)n1cncc1-c1cnn(-c2ccccc2)c1` (stereo unspecified), 56.2%; with `COc1cccc(C(=O)N2CCc3nc(C4CCCN4)ncc3C2)c1` (stereo unspecified), 4.58%.

With `Cc1noc(C2CCN(C(=O)c3ccc(N(C)C)nc3)CC2)n1`, the INHIBITION was -27%. Turning to `O=C(CN1CCc2sccc2C1)Nc1ccnc2ccnn12`, the INHIBITION is recorded as -83.1%. Consider `CC(NC1CCN(CCS(C)(=O)=O)CC1)c1ccc(Cl)cc1` (stereo unspecified), for which the INHIBITION was found to be 58.2%.

For the compound `O=c1[nH]c2nc(N3CCSCC3)ncc2c(=O)n1-c1ccc(F)cc1`, the INHIBITION is given as -26.3%. As for `COCCn1cnc2ccc(NC(=O)C3CC3)cc2c1=O`, the INHIBITION is reported as -76%.

Take `COCC(=O)N1CCC2(CCC2NS(=O)(=O)c2ccccc2)CC1` (stereo unspecified): the INHIBITION is reported as -23.9%.

Turning to `CC(C)(C)NC(=O)N1CCC(Oc2ccc(C(F)(F)F)cn2)CC1`, the INHIBITION is -12%. On to `CO[C@H]1CN(C(=O)c2cn3cc(C)ccc3n2)CC[C@@]12CCCO2`, for which the INHIBITION is reported as -142%. Turning to `CCOC[C@]12COC[C@H]1CN(Cc1cccc(OC)c1)C2`, the INHIBITION was 3.19%. Consider `Cc1ccc(NC2CCN(C(=O)Cn3nc(C)cc3C)CC2)nn1`, for which the INHIBITION is -1.51%. As to `Cc1c[nH]nc1C1CCCCN1C(=O)CCn1nccc1C` (stereo unspecified), the INHIBITION was -97%. With `Cn1c(=O)c2c(n3ncnc13)NC(=O)CC2c1cccc(Br)c1` (stereo unspecified), the INHIBITION is -61.2%. On to `CN(C)c1nc(N)nc(CN2CCCC2c2cccs2)n1` (stereo unspecified), for which the INHIBITION amounted to 52%.

Take `COCCn1cc2c(n1)C(CNCc1ccc(F)cc1)OCC2` (stereo unspecified): the INHIBITION is on record as -11.4%.
